The record followed here is PubChem BioAssay AID651965 (National Center for Advancing Translational Sciences (NCATS), 2013).

The campaign covered roughly 340,000 compounds. About 6,400 (1.9%) were called active. About 4% were inconclusive and are not listed. The call rests on the fitted dose curve; in most records, active means well fitted falling curve with a large enough effect; inconclusive means small, poorly fitted or top-dose-only effect; inactive means no such curve, though single readings can be large or run the other way. What follows is part of a selection rich in actives, with near analogues and random picks from the rest. Entries that show only a call come without a potency.

Sequence of ATP-dependent Clp protease proteolytic subunit (Bacillus subtilis (strain 168)) (P80244 whole entry, looked up): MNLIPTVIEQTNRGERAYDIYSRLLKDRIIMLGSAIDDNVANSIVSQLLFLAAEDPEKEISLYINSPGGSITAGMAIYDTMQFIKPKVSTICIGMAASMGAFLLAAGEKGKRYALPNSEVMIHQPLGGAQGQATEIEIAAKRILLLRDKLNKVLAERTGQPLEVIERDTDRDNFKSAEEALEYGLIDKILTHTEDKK

This experiment addresses ATP-dependent Clp protease proteolytic subunit (Bacillus subtilis (strain 168)) (UniProt P80244). As to the kind of experiment: qHTS Assay for Activators of ClpP. Further: the source files actives as falling curves though it sought activators and does not explain the sign; nearly all actives have a fitted effect of over 65% in size. The settings on record: purified B. subtilis ClpP, FRET peptide cleavage, 20 min; series mostly up to 57.5 µM. An excerpt: The Clp protease proteolytic subunit (ClpP) is the core unit of the Clp complex belonging to the peptidase family S14 that hydrolyzes protein into small peptides in the presence of ATP and magnesium. It is ubiquitously expressed and is the major protease in bacteria. […] Unlike common antibiotics that simply interfere with the essential enzyme activity, ADEP binding activates the ClpP core in the absence of the regulatory Clp-ATPases leading to uncontrolled proteolysis and eventually cell death. Activators binding to the docking site on ClpP can also block formation of the ClpXP and ClpA/C-P holoenzyme complexes interfering with the normal biological functions of ClpP and thus have the potential to become new anti-microbials.
To identify activators of ClpP, a FRET based quenching reversal assay was developed using a purified B. subtilis ClpP and a decapeptide substrate (FRET-FV). The FRET-FV is tagged with a fluorescent molecule amino benzoic acid (donor) at the N-terminus and a nitrotyrosine quencher (acceptor) at the C-terminus. FRET-FV cleaves upon activation of ClpP with ADEP treatement and reverses the quenching effect of the nitrotyrosine causing an increase in fluorescence emission signal at 430nm. This assay was used to screen the Molecular Libraries Small Molecule Repository (MLSMR).
NIH Molecular Libraries Probe Production Centers Network [MLPCN]
NIH Chemical Genomics Center [NCGC]
Assay Submitter (PI): Michael Maurizi, National Cancer Institute
Two and a half microL/well of purified enzyme solution (final concentrations 10 microg/mL B. subtilis ClpP in 100 mM Tris/HCl pH8, 100 mM KCl, 0.05% low protease BSA, 2.5% glycerol, 0.01% Tween-20 buffer) was dispensed into 1536-well assay plates (Greiner, black solid, medium-binding plates) with Aurora Discovery BioRAPTR Flying Reagent Dispenser (FRD, Beckton-Dickenson). Compound solution (23 nL) was transferred to the assay plate using Kalypsys pin tool equipped with a 1536-pin tool. […] FRET signals at time 0 and after 20 min room temperature incubation were obtained using the PerkinElmer Envision plate reader with 320nm excitation and 430nm emission filters. Delta FRET value (Time 20 - Time 0) was calculated and normalized to the delta FRET value of positive control ADEP (5.8 microM final concentration) and negative control DMSO and no enzyme wells.
For orientation: In qHTS, concentration-response curves come from the screen itself.
`[O-][n+]1onc2c1CCc1[nH]c(-c3ccccc3)nc1-2`: the Potency was 28.2 µM (active).
With `O=C(COC(=O)c1ncc(Cl)c(Cl)c1Cl)NCc1ccccc1`, the Potency entry was “inactive”.
Under `CCOC(=O)C(=O)C1C(=O)Nc2ccccc21` (stereo not given) stands “inactive”.
Under `Cc1cc([N+](=O)[O-])ccc1NC(=O)C1CCCO1` (stereo not given) stands “inactive”; under `COC(=O)c1ccc2nc(-c3cccc(Br)c3)c(Cc3ccccc3C(F)(F)F)n2c1`, “inactive”.
With `COc1ccccc1-c1sc2ccccc2c1C#CC1(O)CCCCC1`, the Potency entry is “inactive”.
On to `O=C(Cc1c(O)c2ccccc2[nH]c1=O)NCc1ccccc1`, for which the Potency is 20 µM (active).
Under `CCOC(=O)C1(C)CCCN(C(=O)c2cccc(Cl)c2)C1` (stereo not given) stands “inactive”.
For the compound `COC(=O)C[C@@H]1C=C[C@@H](NC(=O)c2ccc3c(c2)OCO3)[C@@H](CO)O1`, the Potency entry is “inactive”.
Under `COc1ccc(Cl)cc1-c1cc(C(=O)Nc2cc(OC)c(OC)c(OC)c2)[nH]n1` stands “inactive”; under `CCSC1(SCC)N=C(N)C2(C#N)C(c3ccccc3)NC(C)=CC12C#N` (stereo not given), 15.8 µM (active).
To `CC(=O)C1=CCC(c2ccccc2)N(S(=O)(=O)c2ccc(C)cc2)C1` (stereo not given) belongs “inactive”; to `CC(=O)c1ccc[n+](C(C)CCC(C)[n+]2cccc(C(C)=O)c2)c1` (stereo not given), “inactive”.
Under `COc1ccc(C(C(=O)NCc2ccccc2)n2c(=O)c(-c3ccccc3)nc3ccccc32)cc1` (stereo not given) stands 28.2 µM (active).
For the compound `CCN(CC(=O)Nc1ccccc1OC)C(=O)Cn1cnc2ccccc2c1=O`, the Potency result is “inactive”.
As to `Clc1ccccc1SCc1nc2ccccc2[nH]1`, the Potency result was “inactive”.
Under `CCCC1OC23CCCCC2C(C#N)(C#N)C1(C#N)C(=N)O3` (stereo not given) stands 20 µM (active); under `CCN(C(=O)Nc1cccc2ccccc12)c1ccccc1`, “inactive”; under `CCc1nc2c(OCc3ccc(F)c(F)c3)cccn2c1N(C)C(=O)c1ccco1`, “inactive”.
To `O=C(Nc1ccc([N+](=O)[O-])cc1)c1cnn2c1NC(=C1CC1)C=C2C(F)F` belongs “inactive”; to `CCN1C(=O)[C@H]2[C@@H](c3ccc(SC4CCCCC4)c(OC)c3)N[C@@](Cc3ccccc3)(C(=O)OC)[C@H]2C1=O`, 35.5 µM (active).
To `CN(C)c1cc[n+](Cc2ccccc2)cc1` belongs “inactive”; to `C[N+](C)(CCCCCC[N+](C)(C)CCCN1C(=O)c2cccc3cccc(c23)C1=O)CCCN1C(=O)c2cccc3cccc(c23)C1=O`, “inactive”; to `OC(CBr)CN1CCCCC1` (stereo not given), “inactive”.
Turning to `CCc1ccc(OCCCn2c(CCCNC(=O)C3CCCCC3)nc3ccccc32)cc1`, the Potency entry was “inactive”.
Under `Cc1sc2c(c1C)c(=O)n(-c1ccccc1)c(=O)n2CC(=O)NCC1CCCO1` (stereo not given) stands “inactive”.
Under `O=C(Nc1ccn(Cc2ccccc2)n1)c1n[nH]c([N+](=O)[O-])c1Cl` stands 22.4 µM (active).
Under `COC(=O)[C@@]12C[C@@H](CC(=O)NCCCCc3ccccc3)C(=O)N(CCc3ccc(OC)c(OC)c3)C1=CCC(C)(C)C2` stands “inactive”; under `CCOC(=O)N1CCC(NC(=O)Cc2cn(C)c3ccccc23)CC1`, “inactive”; under `Cc1cc(Cl)ccc1C(=O)C1CCCN(C(=O)c2ccc3c(c2)OCO3)C1` (stereo not given), “inactive”.
For the compound `Cc1ccc(NC(=O)[C@H](Cc2ccccc2)NC(=O)CC[C@H]2O[C@@H](n3ccc(=O)[nH]c3=O)[C@H](O)[C@@H]2O)cc1C`, the Potency entry was “inactive”.
For the compound `COc1ccc(C2=CC(c3ccccc3Cl)n3nc(-c4ccc(Cl)cc4)nc3N2)cc1` (stereo not given), the Potency result is “inactive”.
To `O=C1c2ccccc2C(=O)N1c1cccc2ccccc12` belongs 7.94 µM (active); to `Cc1cc2oc(=O)cc(CN(C)Cc3ccccc3)c2cc1Cl`, “inactive”; to `CCOC(=O)C1=C(C)c2ccccc2OC1(C)C(=O)OCC` (stereo not given), “inactive”.
To `Cc1cccc2cc(C#N)c(N3CCCC3)nc12` belongs 28.2 µM (active); to `CN(C)CCCOc1ccc(-c2ccc3nccn3c2)cn1`, “inactive”.
Under `CCCCC[C@H](C)N1C[C@@H](COCc2ccccc2)Oc2cc(N3CCC[C@@H]3CO)ccc2S1(=O)=O` stands “inactive”; under `Oc1ccc(Br)cc1C1C=C(c2ccc3c(c2)OCO3)NC(c2ccc(Cl)cc2)N1` (stereo not given), “inactive”.
For the compound `CCOC1=C2[C@@H](CN(S(=O)(=O)c3ccc(C)cc3)[C@H]2c2ccccc2F)[C@H]2C(=O)N(Cc3ccccc3)C(=O)[C@H]2C1`, the Potency result was “inactive”.
As for `O=S(=O)(c1ccc(F)cc1)N1CC=C(c2ccccc2)CC1`, the Potency entry was “inactive”.
Under `COc1ccc(C=C2CCC3C(CCCC34OCCO4)C2=O)cc1` (stereo not given) stands “inactive”; under `O=c1[nH]cnc2c1c(-c1ccccc1)cn2-c1ccc(F)cc1`, “inactive”.
For `Brc1ccc2nc(-c3ccccc3)c(Cc3ccccc3)n2c1`, the Potency result was “inactive”.
Under `CCOC(=O)c1ccn(S(=O)(=O)c2ccc(C)cc2)c1-c1ccccc1` stands “inactive”.
On to `O=C(Nc1ccc(-c2nc3cc(NC(=O)c4ccccc4Cl)ccc3o2)cc1)c1ccccc1Cl`, for which the Potency result was “inactive”.
Regarding `COC(=O)[C@@]12C[C@@H](CC(=O)N3CCCCC3)C(=O)N(Cc3ccc4c(c3)OCO4)C1=CCC(C)(C)C2`, the Potency entry was “inactive”.
Under `CCc1nc2ccc(C(=O)NC3CCN(Cc4ccccc4)CC3)cn2c1N(CC)CCOC` stands “inactive”; under `COc1ccc(-c2ccc(CN3C(CC(C)C)C(=O)N(Cc4cn(CC5CCCCC5)nn4)CCS3(=O)=O)cc2)cn1` (stereo not given), “inactive”; under `O=C(CN1CCCC1)Nc1sc2c(c1C(=O)Nc1ccccc1)CCCC2`, 28.2 µM (active).
